Screens deposited in PubChem BioAssay by National Center for Advancing Translational Sciences (NCATS).
Most compounds without a hit are left out; they make up all but 1.1% or so of the library.
AMA1 RON2 block = AMA1-RON2 (P. falciparum) interaction inhibition; AlphaScreen AMA1-biotinylated RON2 peptide binding; 0.2% of 360,000 active; Potency, µM (highest dose often 58.2 µM), usual class: inhibitors; also: nearly all actives have a fitted effect of over 45% in size
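AMA1 (3D7) with his tag at 25 nM final met compounds first, then biotinylated RON2 peptide at 25 nM; detection used donor plus acceptor beads, 10 µg/mL apiece, read by AlphaScreen after 30 min at room temperature.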
AmpC inh detg = AmpC beta-lactamase inhibition with detergent present; AmpC hydrolysis of nitrocefin, absorbance 480 nm, 0.01% Triton; Potency, µM (series often up to 114 µM), actives largely listed as inhibitors; P00811; 0.041% of 370,000 active; also: nearly all actives have a fitted effect of over 25% in size
Target sequence (P00811 whole entry, looked up): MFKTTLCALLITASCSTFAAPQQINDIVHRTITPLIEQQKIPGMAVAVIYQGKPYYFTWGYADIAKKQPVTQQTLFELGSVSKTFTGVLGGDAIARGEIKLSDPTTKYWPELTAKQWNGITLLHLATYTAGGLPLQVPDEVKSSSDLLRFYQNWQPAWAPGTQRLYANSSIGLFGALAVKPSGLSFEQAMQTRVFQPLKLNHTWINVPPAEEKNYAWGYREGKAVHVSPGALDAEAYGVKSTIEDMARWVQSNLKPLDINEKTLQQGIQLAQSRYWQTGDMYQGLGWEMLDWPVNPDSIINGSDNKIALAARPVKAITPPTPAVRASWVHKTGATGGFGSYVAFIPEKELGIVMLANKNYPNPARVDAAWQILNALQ
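20 mM phosphate pH 7.0 + 0.01% (detergent screen) or 0.0001% Triton X-100; 5.3 nM AmpC reagent; cpd preinc 15 min RT; nitrocefin (800 uM stock) to start; A480 q20 s × 4 min; Activity was normalised to no-enzyme and no-compound control wells.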
AmpC no deterg = AmpC beta-lactamase inhibition without detergent; P00811; AmpC nitrocefin hydrolysis, absorbance 480 nm, 0.0001% Triton; Potency, µM (highest dose often 57.1 µM), usual class: inhibitors; 0.52% of 330,000 active; AID 485341; also: nearly all actives have a fitted effect of over 20% in size
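20 mM phosphate pH 7.0 + 0.01% (detergent screen) or 0.0001% Triton X-100; 5.3 nM AmpC reagent; cpd preinc 15 min RT; nitrocefin (800 uM stock) to start; A480 q20 s × 4 min; Activity was normalised to no-enzyme and no-compound control wells.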
Giardia FBPA inh = inhibitors of Giardia lamblia fructose-1,6-bisphosphate aldolase. purified Giardia FBPA. AID 2451. 0.71% of 290,000 active. Potency, µM (top dose mostly 59.6 µM), hits mostly inhibitors; also: nearly all actives have a fitted effect of over 55% in size
Target sequence (A8B2U2 whole entry, looked up): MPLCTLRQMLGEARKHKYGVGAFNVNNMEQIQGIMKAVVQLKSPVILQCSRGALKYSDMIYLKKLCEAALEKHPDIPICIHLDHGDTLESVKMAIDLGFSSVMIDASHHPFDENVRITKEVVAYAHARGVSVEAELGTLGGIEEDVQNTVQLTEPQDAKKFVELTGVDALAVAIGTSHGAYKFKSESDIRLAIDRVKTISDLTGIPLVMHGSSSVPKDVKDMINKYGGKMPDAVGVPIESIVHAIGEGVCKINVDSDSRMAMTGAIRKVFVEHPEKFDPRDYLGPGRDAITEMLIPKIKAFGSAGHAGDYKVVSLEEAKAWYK
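Giardia FBPA (40 nM reagent) was preincubated 10 min at RT with compound (up to 57.5 uM final), then substrate plus GAPDH/TPI/NAD/arsenate coupling system with diaphorase/resazurin was added; resorufin fluorescence (525/598 nm) was read after 20 min.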
Numbers stand for hits; 0 = inactive; ? = inconclusive; - = no result given; [ ] = another dose, or the depositor's remark. Calls follow the shape of the dose curve; as a rule, active = well fitted curve in the direction sought with a large enough effect; inconclusive = small, poorly fitted or top-dose-only effect, or another doubt; inactive = no such curve, though single readings can be large; an effect the other way counts as inactive or inconclusive.

SMILES | AMA1 RON2 block | AmpC inh detg | AmpC no deterg | Giardia FBPA inh
CC[C@H](C)[C@@H](NC(=O)O[C@@H]1C(=O)c2cc(Br)ccc2O[C@H]1c1ccc2c(c1)OCO2)C(=O)OC | - | 0 | 35.5µM | 0
COc1ccc(-n2sc3c(c2=S)-c2cc(OC)ccc2NC3(C)C)cc1 | 22.4µM | 0 | 0 | 0
O=C(N/N=C/c1ccc(Sc2ccccn2)o1)c1cccc([N+](=O)[O-])c1 | 0 | ? | 10µM | 0
CCN(CC)CCCCN1c2ccccc2Oc2ccc(Cl)cc21 | - | - | - | 0
C=CCSc1nc2c(N)ncnc2n1C1OC(CO)C(O)C1O (centres undefined) | 0 | - | - | -
Cc1cc(C(=O)Nc2c(C)n(C)n(-c3ccccc3)c2=O)c(C)o1 | 0 | 0 | 0.159µM | 0
COCCNC(=S)Nc1ccc2nc(N3CCOCC3)cc(C)c2c1 | 0 | ? | 0 | 0
CCc1cccc(OCC(=O)Nc2ccc(S(=O)(=O)Nc3ccccn3)cc2)c1 | 0 | 0 | 10µM | 0
O=C(NCCCN1CCCC1=O)c1ccc2c(c1)NC(=O)c1ccccc1S2 | 0 | ? | 0 | 0
Cc1ccc(-c2nc3ccccc3c(=O)n2CCN2CCOCC2)cc1 | 0 | 0 | 2.24µM | 0
Cc1cccc(NC(=S)N/N=C/c2c[nH]c3ccccc23)c1 | 0[11.6 µM] | 0 | 15.8µM | 0
O=P(C(Cl)Cl)(N1CCOCC1)N1CCOCC1 | 0 | 0 | 0 | 0
CCCCOc1ccc(N2C(=O)CC(N(O)c3ccccc3)C2=O)cc1 (centres undefined) | 0 | 0 | 0 | 0
O=c1oc2ccccc2c(O)c1C(c1ccccn1)c1c(O)c2ccccc2oc1=O | 0 | 0 | 0 | ?
Fc1ccc(C2=NNC(=NCc3ccccc3)SC2)cc1F | 0 | 0 | 17.8µM | 0
C[C@H]1[C@H](NC(=O)C(=NOC(C)(C)C(=O)O)c2csc(N)n2)C(=O)N1S(=O)(=O)O | 0 | 3.98µM | 5.01µM | -
CN1CCN(c2ccc(NC(=O)COc3cccc4ccccc34)cc2)CC1 | 0 | 0 | 0 | 0
CCCc1cc(C(=O)NCCc2ccccc2)no1 | 0 | 0 | 11.2µM | 0
O=CC(Br)P(=O)(N1CCOCC1)N1CCOCC1 (centres undefined) | 0 | 56.2µM | 0 | 0
COc1ccc(-c2nc3cnc(OC)nc3n(C3CC3)c2=O)cc1 | - | - | - | 0
CC(C)c1ccc(NC(=O)CSc2nc(=O)[nH]c3c2CCCC3)cc1 | 0 | 0 | 35.5µM | -
O=Nc1c(-c2c(O)[nH]c3cc(Br)ccc23)[nH]c2ccccc12 | 10µM | ? | 5.62µM | 0
O=C(Nc1ccccc1)NC1(C(=O)NCc2cccs2)CCCCC1 | 0 | 0 | 0.141µM | 0
COC(=O)C(Cc1ccccc1)NC(=O)C(CC(C)C)NC(=O)OC(C)(C)C (centres undefined) | 0 | ? | 0 | 0
CC(=O)N1/C(=C/c2ccc(N(C)C)cc2)C(=O)c2ccccc21 | 28.2µM | 0 | 0 | 0
SMILES | AMA1 RON2 block | AmpC inh detg | AmpC no deterg | Giardia FBPA inh
CN1C(=O)NC(=O)/C(=C/c2ccc([N+](=O)[O-])s2)C1=O | ? | 0 | 0 | ?
COc1ccc(S(=O)(=O)N(C)C2CCN(C)CC2)cc1 | 0 | ? | 10µM | 0
CC1(C)Cc2c(c(-c3ccccc3)nc3sc4c(=O)[nH]c(=S)[nH]c4c23)CO1 | 0 | 0 | 0 | 0
CC(C)CC(NC(=O)C(Cc1ccc(OCc2ccccc2)cc1)NC(=O)OC(C)(C)C)C(N)=O (centres undefined) | 0 | 0 | 7.08µM | 0
COc1ccc2oc(=O)c(/C(C)=N/Nc3nc(-c4cc(C)ccc4C)cs3)cc2c1 | 0 | 0 | 0 | 0
O=[N+]([O-])c1cc(S(=O)(=O)c2ccc(N3CCCCC3)c([N+](=O)[O-])c2)ccc1N1CCCCC1 | 0 | 0 | 10µM | 0
COc1ccc2[nH]c(C)c(CCN(Cc3cccs3)C(=S)Nc3ccccc3)c2c1 | 0 | ? | 0 | ?
O=C(CN1CCN(c2ccccc2F)CC1)c1c[nH]c2ccc(F)cc12 | 0 | 0 | 0 | 0
Cc1ccc(NC(=O)C2CCN(S(=O)(=O)c3ccc(N4CCCC4=O)cc3)CC2)cc1Cl | 0 | 0 | 0 | -
O=C(Nc1ccccc1)c1sc2cc(C(F)(F)F)cnc2c1-c1cccs1 | 0 | 0 | 4.47µM | 0
COc1cccc(NC(=O)CSc2nnc3scc(-c4ccc(Cl)cc4)n23)c1 | - | 0 | - | -
C/C(=N\Nc1nc(-c2ccc(C)cc2C)cs1)c1cc2ccccc2oc1=O | 0 | ? | 20µM | 0
Clc1ccc(CSc2ncnc3c2ncn3C2CCCCO2)cc1 (centres undefined) | 0 | - | - | -
COc1ccc(NC(=O)c2cc(C3CCCCN3S(=O)(=O)c3c(C)noc3C)on2)c(C)c1 (centres undefined) | 0 | - | - | -
COc1ccc(NC(=S)N(CCc2c(C)[nH]c3ccc(C)cc23)Cc2ccco2)cc1 | 0 | ? | 17.8µM | 0
O=C(O)c1ccc(/C=N/NC(=O)c2cc3ccccc3cc2O)cc1 | 0[11.6 µM] | - | 0 | -
O=C(N/N=C\c1ccc(Sc2ccccn2)o1)c1cccc(F)c1 | 0 | 0 | 0 | 0
COc1cccc(NC(=O)/C(C#N)=C/c2c(C)n(Cc3ccccc3)c3ccccc23)c1 | - | 0 | - | -
CC(C)(C)c1ccc(S(=O)(=O)/N=C2\C=C(NS(=O)(=O)c3ccccc3)C(=O)c3ccccc32)cc1 | 0 | 0 | 0 | ?
COc1ccc2c(c1)-c1c(sn(-c3ccccc3)c1=S)C(C)(C)N2 | 12.6µM | 0 | 0 | 0
CC(Oc1ccccc1)C(=O)NC1C(=O)N2C1SC(C)(C)C2C(=O)O (centres undefined) | 0 | 35.5µM | ? | 0
Cc1ccc(N(CC(=O)N/N=C/c2cccc(Br)c2)S(C)(=O)=O)cc1 | 0[11.6 µM] | 0 | 14.1µM | ?
NS(=O)(=O)c1ccc(NC(=O)COc2cccc3ccccc23)cc1 | 0 | 0 | 12.6µM | 0
CCC(=O)N[C@@H]1Cc2ccccc2[C@@H](c2ccccc2)C1 | - | - | - | 0
CC1CCC(NC(=O)Cn2ncc3ccccc32)CC1 (centres undefined) | 0 | ? | 2.51µM | 0
SMILES | AMA1 RON2 block | AmpC inh detg | AmpC no deterg | Giardia FBPA inh
O=C(N/N=C/c1ccc(Sc2ccccn2)o1)c1cc2ccccc2cc1O | 0 | 0 | 17.8µM | 0
COc1ccccc1NC(=S)N(CCc1c(C)[nH]c2ccccc12)Cc1cccs1 | 0 | ? | 39.8µM | 0
CCCCCOc1ccc(N2C(=O)CC(N(O)c3ccccc3)C2=O)cc1 (centres undefined) | 0 | ? | 20µM | 0
CC1(C)S[C@@H]2[C@H](NC(=O)C(N)c3ccccc3)C(=O)N2[C@H]1C(=O)O (some centres undefined) | - | - | - | 0
O=C(Nc1cccc(-c2ccc(N3CCOCC3)nn2)c1)c1ccc(Cl)cc1 | 0 | ? | 31.6µM | -
O=C(CCSc1ccccc1)Nc1nc2c(s1)COc1ccccc1-2 | 0 | ? | 3.16µM | 0
CCN(CC)c1ccc(C(=O)NN)cc1 | 0 | 0 | 0 | 0
CCN(CC)c1ccc(/C=C2/C(=O)ON=C2C)cc1 | 0 | 0 | 0 | 0
CC(=O)C(=Nc1ccccc1Cl)NNc1ccc(Cl)cc1 | 20µM | 0 | 0 | 0
Cc1csc(=O)n1CCC(=O)OCC(=O)N(C)c1c(N)n(Cc2ccccc2)c(=O)[nH]c1=O | 0 | - | - | -
CC1CCCCC1NC(=O)Cn1ncc2ccccc21 (centres undefined) | 0 | ? | 3.16µM | 0
COC(=O)[C@H](NC(=O)c1cc([C@@H](NC(=O)OC(C)(C)C)C(C)C)sc1N)C(C)C | 0 | - | - | -
